Compound activity from PubChem.
Rows were chosen to be rich in hits. Some 0.9% of all compounds tested hit in one or more screens of this group.
RGS12 GoLoco inh: inhibitors of human Gai1-RGS12 GoLoco interaction (red fluorophore); AID 880; Potency, µM (series often up to 61.6 µM), inactives show top-dose activity, negative = inhibition, usual class: inhibitors; actives 0.44% (n = 230,000); Gai1:RGS12 GoLoco peptide FP, rhodamine, 10 min; active = well fitted inhibition curve with a large enough effect, not every such curve was filed as active; inactive = no such curve, though single readings can be large or run the other way; note: nearly all actives have a fitted effect of over 30% in size
APEX1 inh: inhibitors of human APE1 endonuclease; P27695; recombinant APE1, TAMRA/BHQ-2 abasic DNA cleavage fluorescence; Potency, µM (highest dose often 65.8 µM), inactives show at the highest dose activity change, negative = inhibition, actives largely listed as inhibitors; actives 0.35% (n = 350,000); AID 2517;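 note: plate controls were vehicle for no effect and reference inhibitor for full effect; nearly all actives have a fitted effect of over 55% in size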
Target sequence (P27695 whole entry, looked up): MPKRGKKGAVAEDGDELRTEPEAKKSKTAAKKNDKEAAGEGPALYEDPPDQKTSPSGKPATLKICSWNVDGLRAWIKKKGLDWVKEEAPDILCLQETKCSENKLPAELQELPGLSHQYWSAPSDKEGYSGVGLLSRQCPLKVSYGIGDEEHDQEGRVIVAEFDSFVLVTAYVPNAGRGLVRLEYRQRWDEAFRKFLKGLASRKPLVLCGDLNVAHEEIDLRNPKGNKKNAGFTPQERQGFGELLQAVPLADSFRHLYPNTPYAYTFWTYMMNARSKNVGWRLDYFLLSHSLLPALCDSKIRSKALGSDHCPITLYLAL
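Enzyme (0.75 nM final) and test compound are incubated 15 min at room temperature before adding 50 nM quenched THF abasic-site duplex. Cleavage dequenches TAMRA, followed at 525/598 nm over three reads one minute apart.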
RECQ1 inh: blocks DNA unwinding by human RECQ1; actives 0.54% (n = 240,000); AID 2549; RECQ1 DNA unwinding, red fluorescence kinetic read; Potency, µM (doses to about 57.3 µM), inactives show top-dose activity, negative = inhibition, actives largely listed as inhibitors; P46063;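 note: plate controls were vehicle for no effect and no enzyme for full effect; nearly all actives have a fitted effect of over 30% in size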
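50 nM RECQ1T1 preincubated 15 min with compound in Tris pH 8.0 buffer with MgCl2, DTT, Tween-20 and 2.5 ug/ml poly(dI-dC); started with 200 nM TAMRA/BHQ-2 forked duplex and 2 mM ATP. Unwinding read as fluorescence (525/598 nm), two reads 2 h apart.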
BLM inh: Bloom syndrome helicase (human) inhibition. P54132. recombinant BLM DNA unwinding, fluorescence dequenching. Potency, µM (doses to about 56.1 µM), without a hit: top-dose activity change, negative = inhibition, usual class: inhibitors. actives 0.2% (n = 350,000);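 note: plate controls were vehicle for no effect and no enzyme for full effect; nearly all actives have a fitted effect of over 35% in size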
TRb SRC2 PPI: inhibitors of human thyroid hormone receptor beta-SRC2 interaction; P10828; TRbeta-SRC2 peptide binding, fluorescence polarization; receptor liganded with 1 µM T3; Potency, µM (series often up to 106 µM), without a hit: at the highest dose activity change, negative = inhibition, most hits filed as inhibitors; actives 0.065% (n = 280,000); AID 1469;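 note: plate controls were bound peptide for no effect and peptide without receptor for full effect; nearly all actives have a fitted effect of over 50% in size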
Target sequence (P10828 whole entry, looked up): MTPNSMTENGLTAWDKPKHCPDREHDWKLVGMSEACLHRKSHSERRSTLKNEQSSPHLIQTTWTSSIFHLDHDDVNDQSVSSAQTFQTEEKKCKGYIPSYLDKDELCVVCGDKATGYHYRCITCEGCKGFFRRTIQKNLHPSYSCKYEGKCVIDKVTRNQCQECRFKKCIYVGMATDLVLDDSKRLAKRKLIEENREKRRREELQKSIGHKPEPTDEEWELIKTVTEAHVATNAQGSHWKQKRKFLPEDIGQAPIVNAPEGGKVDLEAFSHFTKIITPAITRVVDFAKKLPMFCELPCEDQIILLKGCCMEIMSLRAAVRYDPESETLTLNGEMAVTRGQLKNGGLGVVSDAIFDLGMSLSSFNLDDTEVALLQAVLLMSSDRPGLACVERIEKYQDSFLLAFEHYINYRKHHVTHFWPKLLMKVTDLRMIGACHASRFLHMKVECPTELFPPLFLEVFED
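Fluorescence polarization of 20 nM Texas Red SRC2 peptide with 0.6 uM human TRb ligand-binding domain, in Tris buffer with 1uM T3 and 5% DMSO. Incubated 5 hr ambient; normalized to unbound and bound controls.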
TexasRed fluor: alters Texas Red total fluorescence, flagging assay interference; AID 1479; Potency, µM (doses to about 106 µM), for the others: at the top dose fluorescence change, negative = quenching; actives 0.29% (n = 280,000); TRb/SRC2 Texas Red total fluorescence interference; active = well fitted curve in either direction with a large enough effect; inconclusive = small, poorly fitted or top-dose-only effect
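Human TRb ligand-binding domain at 0.6 uM with 20 nM Texas Red SRC2 peptide in Tris buffer containing 1 uM T3 and 5% DMSO, incubated with compound 5 h at ambient temperature. Total fluorescence (555/632 nm) calculated as parallel + 2 × perpendicular.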
* = called active by the depositor; i = inactive; ? = inconclusive; nt = no result given; ! = a repeat was not active; [ ] = remark or other dose. Unless noted, calls come from the whole dose curve; as a rule, active = well fitted curve in the direction sought with a large enough effect; inconclusive = small, poorly fitted or top-dose-only effect, or another doubt; inactive = no such curve, though single readings can be large; an effect the other way counts as inactive or inconclusive. Unless noted, % is set by controls: 0 for no effect and ±100 for the full control effect; potency is the fitted concentration of half-maximal effect.

SMILES	RGS12 GoLoco inh	APEX1 inh	RECQ1 inh	BLM inh	TRb SRC2 PPI	TexasRed fluor
COc1ccc2ccccc2c1/C=N/N1C(=O)CSC1=S	88%	-6%	28µM*	-13%	28%	-21%
COc1cccc(/C=N/N2C(=O)CSC2=S)c1O	158%	2%	3%	-6%	-3%	0%
CC(=O)c1cccc(NC(=O)C(C)n2c(=O)cc(-c3ccccc3)c3c(C)nn(C)c32)c1 (stereo unspecified)	nt	nt	nt	-6%	-21%	?
CCOc1ccccc1C(=O)Nc1cc2c(cc1N1CCCCC1)n(C)c(=O)n2C	nt	nt	nt	-2%	0%	-4%
Oc1c(Cl)cc(Cl)cc1Sc1cc(Cl)cc(Cl)c1O	11%	8%	40µM*	?	?	?
CCCn1c2ccccc2c2cnn(CC(=O)Nc3cc(C)c(Cl)cc3OC)c(=O)c21	nt	nt	nt	-2%	-4%	20µM*[quencher]
CC(C)OC(=O)[C@@H]1CC[C@H](C)[C@@H](CCCCO)O1	0%	17%	0%	2%	6%	-1%
CCCCc1c(CCC)c(=N)c2ccccc2n1C	11µM*	0%	8%	2%	-11%	-1%
Cc1ccc(C(=O)NC2=NC(c3ccc(C)cc3)CC(=O)N2)cc1 (stereo unspecified)	nt	nt	nt	1%	-24%	251µM*[quencher]
CCCCCCCn1ccc(=N)cc1	16µM*	-3%	i	0%	-8%	-1%
CC1(C)CC(NCCCCCCNC2CC(C)(C)NC(C)(C)C2)CC(C)(C)N1	nt	nt	nt	nt	6%[201 µM]	1%[201 µM]
Cc1c(Cl)sn(-c2ccc(Cl)cc2)c1=O	14µM*	-9%	29%	1%	5%	1%
Cc1ccc(CSCC(Nc2ccc(C(=O)O)cc2[N+](=O)[O-])C(=O)O)cc1 (stereo unspecified)	4%	11%	19%	0%	-1%	-1%
Cc1ccc(C)c(S(=O)(=O)Nc2cc(SCC(=O)O)c(O)c3ccccc23)c1	0%	-12%	0%	16µM*	?	-22%
C[N+](C)(C)CCCSc1nc2ccccc2[nH]1	-8%[14.2 µM]	nt	nt	nt	nt	nt
O=C(c1ccc(Cl)c([N+](=O)[O-])c1)N(Cc1cccc(Cl)c1)C1CCS(=O)(=O)C1 (stereo unspecified)	6%	7%	-6%	-14%	-13%	112µM*[quencher]
COCCNC(=O)Cn1c(-c2cccs2)cc2cc(Cl)ccc21	nt	nt	nt	-3%	-20%	126µM*[quencher]
Cc1ccc(-c2ccc(/C=C3/NC(=O)NC3=O)o2)cc1[N+](=O)[O-]	11%	-5%	28µM*	-21%	4%	-4%
O=C1/C(=C/c2ccco2)SC(=S)N1C1CCS(=O)(=O)C1 (stereo unspecified)	37%	0%	-1%	-3%	4%	2%
O=C(CNC(=O)c1ccccc1F)OCc1cc(=O)n2nc(C3CC3)sc2n1	nt	nt	nt	-2%	-11%	?
COc1ccc(C(=O)C[N+]2(C)CCOCC2)cc1	7.1µM*	10%	-6%	-7%	-2%	-2%
c1ccc(C2CN3CCSC3=N2)cc1 (stereo unspecified)	6%	-3%	-6%	-2%	11%	0%
C=CCOC(=O)C1(C(NC(=O)OC)c2ccccc2)C(=O)Cc2ccccc21 (stereo unspecified)	0%	2%	0%	4%	1%	-3%
CCCCN1CCc2[nH]c(=S)[nH]c(=O)c2C1	-18%	4%	-12%	-2%	-22%[53 µM]	0.71µM*[quencher]
CC(C)(C)c1ccc(S(=O)(=O)NCc2ccc3c(c2)CCN3C(=O)c2ccccc2)cc1	nt	nt	nt	-6%	7%	-2%
SMILES	RGS12 GoLoco inh	APEX1 inh	RECQ1 inh	BLM inh	TRb SRC2 PPI	TexasRed fluor
COc1ccc(NC(=O)c2nnn(Cc3nc(-c4cc(OC)c(OC)c(OC)c4)oc3C)c2C)cc1Cl	nt	nt	nt	-5%	-22%[53 µM]	0.0089µM*[quencher]
COC(=O)C1(C(=O)OC)Cc2conc2[C@H]1c1ccccc1	-4%	-5%	-3%	2%	-1%	-2%
O=[N+]([O-])c1ccc(NC2CCCC2)cc1	8%	1%	0%	-3%	-3%	0%
N#Cc1cccc(-c2csc(N3CCC(C(N)=O)CC3)n2)c1	nt	-10%	nt	nt	nt	nt
Cc1ccc(CNc2ccc(O)cc2)cc1	18µM*	-9%	-11%	25µM*	28µM*	23%
CCOC(=O)Cn1c2[n+](c3ccccc31)CC(O)CS2 (stereo unspecified)	16µM*	-4%	i	2%	2%	3%
O=C(Nc1cccnc1)c1cnn2c1NC(=C1CC1)C=C2C(F)F	nt	41%	nt	nt	nt	nt
Cc1ccc(NC(=O)C2CCN(S(=O)(=O)c3cccc4nonc34)CC2)cc1C	nt	nt	nt	-9%	-5%	-3%
Cc1nn(-c2cccc(C(=O)O)c2)c(C)c1[N+](=O)[O-]	10%	-7%	-4%	-3%	-4%	-1%
COc1cccc(CNCCCSc2nnnn2C)c1	nt	nt	nt	4%	-21%	1000µM*[quencher]
CC(=O)c1ccc(N2CCN(C(=O)Nc3ccc(C(C)C)cc3)CC2)cc1	0%	-8%	0%	-11%	-2%	0.032µM*![quencher]
O=C1CCNc2c(Cl)cccc21	4.5µM*	?	-16%	64%	-2%	-5%
COCCCNc1nc(N)c([N+](=O)[O-])c(Nc2cc(OC)ccc2OC)n1	-3%	1%	i	-12%	0%	0%
CCn1c(/C=C/N(C)c2ccccc2)[n+](CC)c2ccc(Cl)cc21	1µM*	10%	10%	6%	-7%	-2%
CO/N=C1\C[C@]2(C[C@@H]3C[C@@H](C/C=C(\C)C[C@@H](C)/C=C/C=C4\CO[C@@H]5[C@H](O)C(C)=C[C@@H](C(=O)O3)[C@]45O)O2)O[C@H](/C(C)=C/C(C)C)[C@H]1C	nt	nt	nt	nt	7%[201 µM]	0%[201 µM]
CSC(=Nc1ccc(Cl)cc1)N[n+]1ccccc1	7.1µM*	3%	i	-8%	-1%	-1%
COC(=O)C(C)Sc1nnc2cc(C)c3cc(C)cc(C)c3n12 (stereo unspecified)	nt	nt	nt	3%	-29%	0.071µM*[quencher]
COC(=O)c1cc2oc3ccccc3c2n1Cc1cc(C)ccc1C	nt	nt	nt	1%	-9%	22µM*[quencher]
COc1ccc(N2CCN(C(=O)C(C)n3nc(C)c4sc5ccccc5c4c3=O)CC2)cc1 (stereo unspecified)	nt	nt	nt	51%	-1%	-1%
CN1[C@@H]2CC[C@H]1CC(OC(=O)c1c[nH]c3ccccc13)C2 (stereo partly specified)	9%	-4%	-5%	-6%	-5%	-2%
O=c1oc(-c2ccco2)nc2ccccc12	3%	-5%	-11%	-4%	1%	0%
O=C(CO)[C@@H](O)[C@H](O)[C@@H](O)CO	nt	-6%	nt	nt	nt	nt
CC(C)(C)c1ccc(OCCSc2nc(-c3cccs3)nc3cc(=O)[nH]n23)cc1	nt	nt	nt	-3%	7%	-1%
